Screens deposited in PubChem by National Center for Advancing Translational Sciences (NCATS).
The full list was thinned out, with hits kept by preference.
Methyltransferases: Primary Screen for Target Class Profiling of Small Molecule Inhibitors of Methyltransferases. purified enzyme, MTase-Glo SAH luminescence; stronger effect = lower value. calls only at 40 µM. 3.9% of 25,000 active; call rule not given here
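Each enzyme was assayed with SAM and its substrate. SAH formation detected by MTase-Glo luminescence; single-point 40 uM screen[…].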
Large screens that a line does not name were inactive; ! = a repeat was not active.

C=C1C(=O)OC2/C=C(\C)CC/C=C(\C(=O)O)CC/C=C(\C)CCC12 (stereo not drawn)	none
CC1CCC(NC(=O)C2(C)Cn3c(nc4ccccc43)C(=O)N2CCc2ccc(Cl)cc2)CC1 (stereo not drawn)	none
COc1cc2c(NC3CCN(C(C)C)CC3)nc(N3CCC(F)(F)CC3)nc2cc1OCCCN1CCCC1	Methyltransferases active
Cc1ccc(CNC(=O)CSc2nnc3n(CC(C)C)c(=O)c4ccccc4n23)cc1	none
C=C(C)[C@H]1C[C@@H](O)C(=C)CC[C@@H](O)C(=C)[C@@H](O)C1	Methyltransferases active
Nc1ccc(-c2cnc(N)c(-c3ccc(Cl)cc3)c2)cn1	Methyltransferases active
C=Cc1cc(O)cc2nc(-c3ccc(O)c(F)c3)oc12	Methyltransferases active
CCOC(=O)c1cc2n(n1)CC(C)(C(=O)NC1CCCC1)N(c1ccc(OC)cc1OC)C2=O (stereo not drawn)	none
Cc1ccc(CCNC(=O)c2nnn3c2COC(c2ccc(Cl)cc2)C3)cc1 (stereo not drawn)	none
COc1ccc2c(c1)c(NC(C)=O)c1n2CC(C)(C(=O)NC2CCCCCC2)N(C2CCCC2)C1=O (stereo not drawn)	none
COc1ccccc1CN1C(=O)c2cc(C(C)(C)C)nn2CC1(C)C(=O)NCc1ccccc1 (stereo not drawn)	none
CC[C@H](C)C(=O)O[C@H]1C[C@@H](C)C=C2C=C[C@H](C)[C@H](CC[C@@H]3C[C@@H](O)CC(=O)O3)[C@H]21	none
CCOC(=O)C1CCC(CNC(=O)N2CCn3cccc3C2C)CC1 (stereo not drawn)	none
CC1(C(=O)NC2CCCCC2)Cn2c(ccc2-c2ccccc2)C(=O)N1CCCc1ccccc1 (stereo not drawn)	none
CC[C@H](C)C(=O)O[C@H]1CCC=C2C=C[C@H](C)[C@H](CC[C@@H]3C[C@@H](O)CC(=O)O3)[C@H]21	Methyltransferases active
CCCCNc1nc2c(S(=O)(=O)c3cc(C)ccc3C)nnn2c2ccccc12	none
CCC(C)NC(=O)c1ccc2c(=O)n(C(C)C)c3nn(Cc4ccccc4F)c(=O)n3c2c1 (stereo not drawn)	none
O=C(Nc1ccc2c(c1)OCCO2)N1CC(c2nc(CCOCC3CC3)no2)C1	none
Cc1ccc(Cn2c(=O)c3ccccc3n3c(CCC(=O)N4CCC(N5CCCCC5)CC4)nnc23)cc1	Methyltransferases active
CC1CCN(S(=O)(=O)c2ccc3c(ccn3CCC(=O)NC3CCCc4ccccc43)c2)CC1 (stereo not drawn)	none
CN(C)C[C@@H]1CN(S(C)(=O)=O)C[C@H]1NC(=O)c1ccc2[nH]ccc2c1	none
CC1(C(=O)NC2CCCCCC2)Cn2c(ccc2-c2ccco2)C(=O)N1CCc1cccc(Cl)c1 (stereo not drawn)	none
CC1(C)CC[C@]2(C(=O)O[C@@H]3O[C@H](CO)[C@@H](O)[C@H](O)[C@H]3O)CC[C@]3(C)C(=CCC4[C@@]5(C)C[C@@H](O)[C@H](O)C(C)(C)C5CC[C@]43C)C2[C@@H]1O (stereo partly drawn)	Methyltransferases active
CN1C(=O)c2cc(C(=O)NC3CCCC3)nn2CC1(C)C(=O)NCc1ccc(F)cc1 (stereo not drawn)	none
O=C(CCCc1nnc2n3nc(-c4ccccc4)nc3c3ccccc3n12)N1CCC(N2CCCCC2)CC1	Methyltransferases active
Cc1ccc(C)c(Cn2nc3n(CCC(C)C)c(=O)c4ccc(C(=O)NC(C)C)cc4n3c2=O)c1	none
Cc1ccc(N2C(=O)c3cc4occc4n3CC2(C)C(=O)NC2CCCC(C)C2C)cc1C (stereo not drawn)	none
CC1=NOC(C(=O)N2CCCn3nc(C(=O)NCCN(C)C)cc3C2)C1 (stereo not drawn)	none
Cc1cccc(NC(=O)Cn2nc3n(CC(C)C)c(=O)c4ccc(C(=O)NC(C)C)cc4n3c2=O)c1	none
COCCN1C(=O)c2ccc(-c3ccccc3)n2CC1(C)C(=O)NC1CCCCCC1 (stereo not drawn)	none
COc1cc2c(Oc3ccc(-c4cnc(Nc5ccc(F)cc5)n(C)c4=O)cc3F)ccnc2cc1OCCCN1CCOCC1	none
CCCC1c2cccn2CCN1C(=O)Nc1ccc(OCC)cc1 (stereo not drawn)	none
N#Cc1ccc(CN2CCC3(CC(c4cccc(C(F)(F)F)c4)=NO3)C2)cc1 (stereo not drawn)	none
Cc1ccc(C)c(C(=O)Cn2nc3n(C)c(=O)c4ccc(C(=O)NC5CCCCC5)cc4n3c2=O)c1	none
COc1ccc(NC(=O)COc2ccc(NC(=O)C3CC3)cn2)cc1	none
CC1(C(=O)NCc2ccccc2Cl)Cn2cnc(C(=O)NCc3cccc(F)c3)c2C(=O)N1C1CC1 (stereo not drawn)	none
Cc1ccc(C)c(S(=O)(=O)c2nnn3c2nc(NCCc2c[nH]c4ccccc24)c2ccccc23)c1	none
COC(=O)c1cc2n(n1)CC(C)(C(=O)NC1CCCCCC1)N(c1ccc(F)cc1C)C2=O (stereo not drawn)	none
OCC(O)c1cc2n(n1)CCN(Cc1ccccc1Cn1cccn1)C2 (stereo not drawn)	none
CCN1CCN(Cc2ccc(NC(=O)Nc3ccc(Oc4cc(NC)ncn4)cc3)cc2C(F)(F)F)CC1	Methyltransferases active
COc1cc(C2Oc3c(OC)cc(CCCO)cc3C2CO)ccc1O (stereo not drawn)	Methyltransferases active
Cc1cc(C)cc(-c2cnc3cc(Cl)c(-c4cccc(O)c4)cc3c2OCCCN)c1	Methyltransferases active
CC1(C(=O)NCc2ccc(F)cc2)Cn2cnc(C(=O)NCCc3cccs3)c2C(=O)N1C1CC1 (stereo not drawn)	none
CCC(C)NC(=O)c1ccc2c(=O)n(CC(C)C)c3nn(Cc4ccccc4)c(=O)n3c2c1 (stereo not drawn)	none
COc1ccc2nc3n[nH]c(C)c3c(NCCOCCO)c2c1	Methyltransferases active
Cc1ccc(CCNC(=O)C2CCN(c3cc(C(F)(F)F)ncn3)CC2)cc1	none
CCCn1c(=O)c2cc(F)ccc2n2c(SCC(=O)Nc3ccc(C)cc3)nnc12	none
COc1cccc(CN2C(=O)c3cc4occc4n3CC2(C)C(=O)NC2CCCCCCC2)c1OC (stereo not drawn)	none
CN(C)c1nc(NC2CCC(NC(=O)c3ccc(F)c(F)c3)CC2)nc2ccccc12 (stereo not drawn)	Methyltransferases active
COC(=O)c1ccc(=O)c2nc3/c(=C/O)c(O)cc(=O)c3[nH]c12	Methyltransferases active
COc1ccc(Br)cc1CNC(=O)c1cc2n(n1)CC(C)(C(=O)NCc1ccccc1)N(C)C2=O (stereo not drawn)	none
O=C(Nc1ccc(F)c(Cl)c1)c1cnc(-c2ccccc2)nc1-c1ccncc1	none
Cc1ccc(C)c(Nc2nn3c(=O)c4ccc(C(=O)NC5CCCCC5C)cc4nc3s2)c1 (stereo not drawn)	none
COc1ccccc1CN1C(=O)c2cc3oc(C)cc3n2CC1(C)C(=O)NC1CCCCC1 (stereo not drawn)	none
COc1ccc(CN2C(=O)c3cc(C(C)(C)C)nn3CC2(C)C(=O)NC2CCCCC2)cc1 (stereo not drawn)	none
COc1ccc(CNc2nc3c(S(=O)(=O)c4ccccc4)nnn3c3ccccc23)cc1	none
Cc1cccc(N2CCN(C(=O)CCc3nnc4n(Cc5ccccc5)c(=O)c5ccccc5n34)CC2C)c1 (stereo not drawn)	none
CC1(C(=O)NCc2ccccc2)Cn2c(cc3ccccc32)C(=O)N1Cc1ccc(Cl)cc1 (stereo not drawn)	none
CCCn1c(=O)c2ccc(Cl)cc2n2c(=O)n(Cc3cccc(F)c3)nc12	none
COc1ccccc1CNS(=O)(=O)c1cc2c(cc1Cl)n(C)c(=O)n2C	none
CC1OC(OC2C(O)COC(O[C@@H]3[C@@H](O)[C@@H](O)[C@H](OC4C(OC(=O)[C@]56CCC(C)(C)CC5C5=CCC7[C@@]8(C)C[C@H](O)[C@H](OC9OC(CO)C(O)C(O)C9O)[C@@](C)(CO)C8[C@H](O)C[C@@]7(C)[C@]5(C)CC6)OCC(O)C4O)O[C@H]3C)C2O)C(O)C(O)C1O (stereo partly drawn)	none
O=C(Nc1ccc(F)cc1)c1ccnc2[nH]ccc12	none
CC1CCCCC1NC(=O)C1(C)Cn2c(cc3occc32)C(=O)N1Cc1ccccc1Cl (stereo not drawn)	none
CCc1ccccc1NC(=O)N1CCn2c(C)ccc2C1C(C)C (stereo not drawn)	none
CCc1ccc(-c2cc3n(n2)CC(C)(C(=O)NC2CCCCC2)N(CCN(CC)CC)C3=O)cc1 (stereo not drawn)	none
Cc1cccc(N2CCN(CCNC(=O)CCc3nnc4n(CC(C)C)c(=O)c5ccccc5n34)CC2)c1C	none
